The record followed here is PMC11006913.

Common to all, as to test: PBM; 200 nM protein, PBS
Common to all, as to conditions: dsDNA, one strand shown

Assay [1] deals with HESX1 (Homo sapiens, UniProt Q9UBX0 95-180, R165K).
The target of assay [2] is HESX1 (Homo sapiens, UniProt Q9UBX0 95-180).
Assay [3] has as its target HESX1 (Homo sapiens, UniProt Q9UBX0 95-180, R109Q).
The target of assay [4] is HESX1 (Homo sapiens, UniProt Q9UBX0 95-180, P111T).
The target in assay [5] is HESX1 (Homo sapiens, UniProt Q9UBX0 95-180, F115L).
Chain of HESX1 (Homo sapiens, UniProt Q9UBX0 95-180, F115L) (Q9UBX0 95-180 F115L): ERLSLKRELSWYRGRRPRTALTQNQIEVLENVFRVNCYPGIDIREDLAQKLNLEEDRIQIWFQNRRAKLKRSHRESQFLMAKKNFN

Chain of HESX1 (Homo sapiens, UniProt Q9UBX0 95-180, R165K) (Q9UBX0 95-180 R165K): as the sequence (Q9UBX0 95-180 F115L) above, with L21F, R71K counted along it
Chain of HESX1 (Homo sapiens, UniProt Q9UBX0 95-180, R109Q) (Q9UBX0 95-180 R109Q): as the sequence (Q9UBX0 95-180 F115L) above, with R15Q, L21F counted along it
Chain of HESX1 (Homo sapiens, UniProt Q9UBX0 95-180) (Q9UBX0 95-180): as the sequence (Q9UBX0 95-180 F115L) above, with L21F counted along it
Chain of HESX1 (Homo sapiens, UniProt Q9UBX0 95-180, P111T) (Q9UBX0 95-180 P111T): as the sequence (Q9UBX0 95-180 F115L) above, with P17T, L21F counted along it

As to CAGGTCGG, the binding signal in the assay with HESX1 [1] is 6.41 upbm affinity estimate (log intensity, higher = more binding, comparable within an allelic series); in the assay with HESX1 [2], 6.42 upbm affinity estimate (log intensity, higher = more binding, comparable within an allelic series); in the assay with HESX1 [3] it was 6.6 upbm affinity estimate (log intensity, higher = more binding, comparable within an allelic series); with HESX1 [4], 6.48 upbm affinity estimate (log intensity, higher = more binding, comparable within an allelic series); in the assay with HESX1 [5], 6.57 upbm affinity estimate (log intensity, higher = more binding, comparable within an allelic series).
As for CGCTCCTC, the binding signal with HESX1 [1] is 6.29 upbm affinity estimate (log intensity, higher = more binding, comparable within an allelic series); with HESX1 [2], 6.25 upbm affinity estimate (log intensity, higher = more binding, comparable within an allelic series); in the assay with HESX1 [3] it was 6.53 upbm affinity estimate (log intensity, higher = more binding, comparable within an allelic series); in the assay with HESX1 [4] it was 6.33 upbm affinity estimate (log intensity, higher = more binding, comparable within an allelic series); with HESX1 [5], 6.5 upbm affinity estimate (log intensity, higher = more binding, comparable within an allelic series).
For the sequence CGCCAGGC, the binding signal in the assay with HESX1 [1] was 6.38 upbm affinity estimate (log intensity, higher = more binding, comparable within an allelic series); with HESX1 [2], 6.37 upbm affinity estimate (log intensity, higher = more binding, comparable within an allelic series); in the assay with HESX1 [3] it was 6.46 upbm affinity estimate (log intensity, higher = more binding, comparable within an allelic series); with HESX1 [4] it was 6.32 upbm affinity estimate (log intensity, higher = more binding, comparable within an allelic series); in the assay with HESX1 [5] it was 6.44 upbm affinity estimate (log intensity, higher = more binding, comparable within an allelic series).
For GGCGCTAC, the binding signal in the assay with HESX1 [1] was 6.32 upbm affinity estimate (log intensity, higher = more binding, comparable within an allelic series); with HESX1 [2], 6.38 upbm affinity estimate (log intensity, higher = more binding, comparable within an allelic series); with HESX1 [3] it was 6.35 upbm affinity estimate (log intensity, higher = more binding, comparable within an allelic series); with HESX1 [4], 6.43 upbm affinity estimate (log intensity, higher = more binding, comparable within an allelic series); in the assay with HESX1 [5], 6.32 upbm affinity estimate (log intensity, higher = more binding, comparable within an allelic series).
As for CAGAGTCA, the binding signal with HESX1 [1] was 6.47 upbm affinity estimate (log intensity, higher = more binding, comparable within an allelic series); with HESX1 [2], 6.43 upbm affinity estimate (log intensity, higher = more binding, comparable within an allelic series); with HESX1 [3] it was 6.67 upbm affinity estimate (log intensity, higher = more binding, comparable within an allelic series); in the assay with HESX1 [4], 6.59 upbm affinity estimate (log intensity, higher = more binding, comparable within an allelic series); with HESX1 [5], 6.54 upbm affinity estimate (log intensity, higher = more binding, comparable within an allelic series).
Regarding CAGTGTCG, the binding signal in the assay with HESX1 [1] was 6.55 upbm affinity estimate (log intensity, higher = more binding, comparable within an allelic series); with HESX1 [2], 6.52 upbm affinity estimate (log intensity, higher = more binding, comparable within an allelic series); in the assay with HESX1 [3], 6.61 upbm affinity estimate (log intensity, higher = more binding, comparable within an allelic series); with HESX1 [4], 6.51 upbm affinity estimate (log intensity, higher = more binding, comparable within an allelic series); in the assay with HESX1 [5], 6.58 upbm affinity estimate (log intensity, higher = more binding, comparable within an allelic series).
Take AAGGAGGC: the binding signal with HESX1 [1] was 6.49 upbm affinity estimate (log intensity, higher = more binding, comparable within an allelic series); with HESX1 [2] it was 6.42 upbm affinity estimate (log intensity, higher = more binding, comparable within an allelic series); with HESX1 [3], 6.53 upbm affinity estimate (log intensity, higher = more binding, comparable within an allelic series); with HESX1 [4], 6.52 upbm affinity estimate (log intensity, higher = more binding, comparable within an allelic series); with HESX1 [5] it was 6.51 upbm affinity estimate (log intensity, higher = more binding, comparable within an allelic series).
Regarding AGGAGCTG, the binding signal in the assay with HESX1 [1] is 6.51 upbm affinity estimate (log intensity, higher = more binding, comparable within an allelic series); with HESX1 [2], 6.45 upbm affinity estimate (log intensity, higher = more binding, comparable within an allelic series); with HESX1 [3], 6.4 upbm affinity estimate (log intensity, higher = more binding, comparable within an allelic series); with HESX1 [4], 6.4 upbm affinity estimate (log intensity, higher = more binding, comparable within an allelic series); with HESX1 [5], 6.28 upbm affinity estimate (log intensity, higher = more binding, comparable within an allelic series).
As for ACTTTATA, the binding signal with HESX1 [1] is 7.59 upbm affinity estimate (log intensity, higher = more binding, comparable within an allelic series); with HESX1 [2], 7.66 upbm affinity estimate (log intensity, higher = more binding, comparable within an allelic series); in the assay with HESX1 [3], 7.19 upbm affinity estimate (log intensity, higher = more binding, comparable within an allelic series); with HESX1 [4], 7.41 upbm affinity estimate (log intensity, higher = more binding, comparable within an allelic series); with HESX1 [5], 7.31 upbm affinity estimate (log intensity, higher = more binding, comparable within an allelic series).
Regarding CCCGGAGG, the binding signal in the assay with HESX1 [1] is 6.31 upbm affinity estimate (log intensity, higher = more binding, comparable within an allelic series); with HESX1 [2], 6.31 upbm affinity estimate (log intensity, higher = more binding, comparable within an allelic series); with HESX1 [3], 6.41 upbm affinity estimate (log intensity, higher = more binding, comparable within an allelic series); with HESX1 [4], 6.39 upbm affinity estimate (log intensity, higher = more binding, comparable within an allelic series); with HESX1 [5], 6.42 upbm affinity estimate (log intensity, higher = more binding, comparable within an allelic series).
Take CGTGCCAC: the binding signal is 6.27 upbm affinity estimate (log intensity, higher = more binding, comparable within an allelic series) with HESX1 [1]; 6.24 upbm affinity estimate (log intensity, higher = more binding, comparable within an allelic series) with HESX1 [2]; 6.45 upbm affinity estimate (log intensity, higher = more binding, comparable within an allelic series) with HESX1 [3]; 6.56 upbm affinity estimate (log intensity, higher = more binding, comparable within an allelic series) in the assay with HESX1 [4]; 6.43 upbm affinity estimate (log intensity, higher = more binding, comparable within an allelic series) with HESX1 [5].
As for ACTCAATA, the binding signal with HESX1 [1] was 7.78 upbm affinity estimate (log intensity, higher = more binding, comparable within an allelic series); with HESX1 [2], 7.87 upbm affinity estimate (log intensity, higher = more binding, comparable within an allelic series); with HESX1 [3] it was 7.28 upbm affinity estimate (log intensity, higher = more binding, comparable within an allelic series); with HESX1 [4] it was 7.59 upbm affinity estimate (log intensity, higher = more binding, comparable within an allelic series); with HESX1 [5], 7.33 upbm affinity estimate (log intensity, higher = more binding, comparable within an allelic series).
With AGACGCTC, the binding signal is 6.35 upbm affinity estimate (log intensity, higher = more binding, comparable within an allelic series) with HESX1 [1]; 6.34 upbm affinity estimate (log intensity, higher = more binding, comparable within an allelic series) in the assay with HESX1 [2]; 6.5 upbm affinity estimate (log intensity, higher = more binding, comparable within an allelic series) in the assay with HESX1 [3]; 6.36 upbm affinity estimate (log intensity, higher = more binding, comparable within an allelic series) in the assay with HESX1 [4]; 6.54 upbm affinity estimate (log intensity, higher = more binding, comparable within an allelic series) in the assay with HESX1 [5].
As for CCGCTCCC, the binding signal is 6.47 upbm affinity estimate (log intensity, higher = more binding, comparable within an allelic series) with HESX1 [1]; 6.49 upbm affinity estimate (log intensity, higher = more binding, comparable within an allelic series) with HESX1 [2]; 6.46 upbm affinity estimate (log intensity, higher = more binding, comparable within an allelic series) with HESX1 [3]; 6.35 upbm affinity estimate (log intensity, higher = more binding, comparable within an allelic series) with HESX1 [4]; 6.43 upbm affinity estimate (log intensity, higher = more binding, comparable within an allelic series) in the assay with HESX1 [5].
Consider AGCTTGCG, for which the binding signal with HESX1 [1] was 6.46 upbm affinity estimate (log intensity, higher = more binding, comparable within an allelic series); with HESX1 [2] it was 6.4 upbm affinity estimate (log intensity, higher = more binding, comparable within an allelic series); with HESX1 [3] it was 6.39 upbm affinity estimate (log intensity, higher = more binding, comparable within an allelic series); with HESX1 [4] it was 6.32 upbm affinity estimate (log intensity, higher = more binding, comparable within an allelic series); in the assay with HESX1 [5] it was 6.52 upbm affinity estimate (log intensity, higher = more binding, comparable within an allelic series).
Consider AAGGGCAC, for which the binding signal in the assay with HESX1 [1] is 6.53 upbm affinity estimate (log intensity, higher = more binding, comparable within an allelic series); in the assay with HESX1 [2] it was 6.41 upbm affinity estimate (log intensity, higher = more binding, comparable within an allelic series); in the assay with HESX1 [3], 6.62 upbm affinity estimate (log intensity, higher = more binding, comparable within an allelic series); with HESX1 [4], 6.56 upbm affinity estimate (log intensity, higher = more binding, comparable within an allelic series); with HESX1 [5], 6.62 upbm affinity estimate (log intensity, higher = more binding, comparable within an allelic series).
In the case of ACGCCTAC, the binding signal in the assay with HESX1 [1] was 6.48 upbm affinity estimate (log intensity, higher = more binding, comparable within an allelic series); in the assay with HESX1 [2] it was 6.44 upbm affinity estimate (log intensity, higher = more binding, comparable within an allelic series); with HESX1 [3], 6.44 upbm affinity estimate (log intensity, higher = more binding, comparable within an allelic series); with HESX1 [4], 6.5 upbm affinity estimate (log intensity, higher = more binding, comparable within an allelic series); in the assay with HESX1 [5], 6.46 upbm affinity estimate (log intensity, higher = more binding, comparable within an allelic series).
For AAGTTCCC, the binding signal is 6.43 upbm affinity estimate (log intensity, higher = more binding, comparable within an allelic series) in the assay with HESX1 [1]; 6.39 upbm affinity estimate (log intensity, higher = more binding, comparable within an allelic series) with HESX1 [2]; 6.56 upbm affinity estimate (log intensity, higher = more binding, comparable within an allelic series) in the assay with HESX1 [3]; 6.49 upbm affinity estimate (log intensity, higher = more binding, comparable within an allelic series) in the assay with HESX1 [4]; 6.65 upbm affinity estimate (log intensity, higher = more binding, comparable within an allelic series) with HESX1 [5].
